# In all, about 2,900 compounds were measured (“NF-kB SEAP reporter activity, fold change vs agonist alone”: median about 0.99, highest 2% from about 2.6 on). The entries come from a sample that favours the highest values as a whole.
# Columns and labels:
# RAW-Dual [1] = assay: NF-kB SEAP reporter activity, fold change vs agonist alone; cytotoxicity flag (confluency mask): not cytotoxic; higher = enhanced NF-kB activity
# In short: (§1)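 Reporter activity is given as fold change relative to agonist-alone wells. To measure it, 50 nL of library stock was pin-tooled onto RAW-Dual macrophages (50,000 cells/well, DMEM, 384-well plates), a PRR agonist followed 1 h later, and cells stayed at 37 °C, 5% CO2. Twenty hours on, supernatant was assayed for IRF (QuantiLuc luminescence) and NF-κB (QuantiBlue, 620 nm absorbance), and wells under 70% of agonist-control IncuCyte confluency in both mask sets were marked cytotoxic.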
# RAW-Dual [2] = assay: NF-kB SEAP reporter activity, fold change vs agonist alone; higher = enhanced NF-kB activity
# In short: as §1
# RAW-Dual [3] = assay: NF-kB SEAP reporter activity, fold change vs agonist alone; cytotoxicity flag (confluency mask): cytotoxic (confluency <70% of control); higher = enhanced NF-kB activity
# In short: as §1
# [4] = agonist: ODN 1826 (TLR9) 0.5 ug/mL
# [5] = agonist: Pam2CSK4 (TLR2/6) 0.1 ug/mL
# [6] = agonist: Pam3CSK4 (TLR2/1) 0.1 ug/mL
# [7] = library stock concentration (final ~1000-fold dilution): 10 mM, cytotoxicity flag (confluency mask): not cytotoxic, agonist: Imiquimod (TLR7) […]
# [8] = library stock concentration (final ~1000-fold dilution): 10 mM, cytotoxicity flag (confluency mask): not cytotoxic, agonist: MPLA (TLR4) […]
# [9] = library stock concentration (final ~1000-fold dilution): 10 mM, cytotoxicity flag (confluency mask): cytotoxic (confluency <70% of control), agonist: Imiquimod (TLR7) […]
# [10] = library stock concentration (final ~1000-fold dilution): 10 mM, cytotoxicity flag (confluency mask): cytotoxic (confluency <70% of control), agonist: MPLA (TLR4) […]
smiles,measurement,setting,value
CC(=O)c1c(C)c2cnc(Nc3ccc(N4CCNCC4)cn3)nc2n(C2CCCC2)c1=O.O=S(=O)(O)CCO (library stock concentration (final ~1000-fold dilution): 10 mM water),NF-kB SEAP reporter activity,RAW-Dual [1]; agonist: LPS (TLR4) 0.1 ug/mL,1.71
same,NF-kB SEAP reporter activity,RAW-Dual [1]; [4],0.449
same,NF-kB SEAP reporter activity,RAW-Dual [1]; [5],0.752
same,NF-kB SEAP reporter activity,RAW-Dual [1]; [6],1.29
CC(=O)c1c(C)c2cnc(Nc3ccc(N4CCNCC4)cn3)nc2n(C2CCCC2)c1=O.O=S(=O)(O)CCO,NF-kB SEAP reporter activity,"RAW-Dual [2]; library stock concentration (final ~1000-fold dilution): 10 mM water, cytotoxicity flag (confluency mask): not cytotoxic, agonist: Imiquimod (TLR7) […]",0.674
same,NF-kB SEAP reporter activity,"RAW-Dual [2]; library stock concentration (final ~1000-fold dilution): 10 mM water, cytotoxicity flag (confluency mask): not cytotoxic, agonist: MPLA (TLR4) […]",1.09
CCC(Nc1ncnc2[nH]cnc12)c1nc2cccc(F)c2c(=O)n1-c1ccccc1 (stereo unspecified) (library stock concentration (final ~1000-fold dilution): 10 mM),NF-kB SEAP reporter activity,RAW-Dual [1]; agonist: LPS (TLR4) 0.1 ug/mL,1.27
same,NF-kB SEAP reporter activity,RAW-Dual [1]; [4],1.08
same,NF-kB SEAP reporter activity,RAW-Dual [1]; [5],0.969
same,NF-kB SEAP reporter activity,RAW-Dual [1]; [6],0.843
CCC(Nc1ncnc2[nH]cnc12)c1nc2cccc(F)c2c(=O)n1-c1ccccc1 (stereo unspecified),NF-kB SEAP reporter activity,RAW-Dual [2]; [7],0.75
same,NF-kB SEAP reporter activity,RAW-Dual [2]; [8],0.952
CC(NC(=O)c1ncnc(N)c1Cl)c1ncc(C(=O)Nc2cc(C(F)(F)F)c(Cl)cn2)s1 (stereo unspecified) (library stock concentration (final ~1000-fold dilution): 10 mM),NF-kB SEAP reporter activity,RAW-Dual [1]; agonist: LPS (TLR4) 0.1 ug/mL,0.632
same,NF-kB SEAP reporter activity,RAW-Dual [1]; [4],0.495
same,NF-kB SEAP reporter activity,RAW-Dual [1]; [5],0.383
same,NF-kB SEAP reporter activity,RAW-Dual [1]; [6],0.417
CC(NC(=O)c1ncnc(N)c1Cl)c1ncc(C(=O)Nc2cc(C(F)(F)F)c(Cl)cn2)s1 (stereo unspecified),NF-kB SEAP reporter activity,RAW-Dual [2]; [7],0.623
same,NF-kB SEAP reporter activity,RAW-Dual [2]; [8],0.876
O=C1C(Cc2ccc(O)cc2)N2C(=O)CCN(C(=O)NCc3ccccc3)C2CN1Cc1cccc2ccccc12 (stereo unspecified) (library stock concentration (final ~1000-fold dilution): 10 mM),NF-kB SEAP reporter activity,RAW-Dual [1]; agonist: LPS (TLR4) 0.1 ug/mL,3.72
same,NF-kB SEAP reporter activity,RAW-Dual [1]; [4],1.08
same,NF-kB SEAP reporter activity,RAW-Dual [1]; [5],0.484
same,NF-kB SEAP reporter activity,RAW-Dual [1]; [6],0.63
O=C1C(Cc2ccc(O)cc2)N2C(=O)CCN(C(=O)NCc3ccccc3)C2CN1Cc1cccc2ccccc12 (stereo unspecified),NF-kB SEAP reporter activity,RAW-Dual [2]; [7],1.45
same,NF-kB SEAP reporter activity,RAW-Dual [2]; [8],2.26
CNCCN1CCC(OCc2ccccc2)CC1.Cl.Cl,NF-kB SEAP reporter activity,RAW-Dual [2]; [7],1.55
same,NF-kB SEAP reporter activity,RAW-Dual [2]; [8],0.921
CNCCN1CCC(OCc2ccccc2)CC1.Cl.Cl (library stock concentration (final ~1000-fold dilution): 10 mM),NF-kB SEAP reporter activity,RAW-Dual [1]; agonist: LPS (TLR4) 0.1 ug/mL,1.03
same,NF-kB SEAP reporter activity,RAW-Dual [1]; [4],1.45
same,NF-kB SEAP reporter activity,RAW-Dual [1]; [5],0.877
same,NF-kB SEAP reporter activity,RAW-Dual [1]; [6],1.53
CC1OC(OC2C(Oc3cc(O)c(C(=O)CCc4ccc(O)cc4)c(O)c3)OC(CO)C(O)C2O)C(O)C(O)C1O (stereo unspecified),NF-kB SEAP reporter activity,RAW-Dual [2]; [7],0.957
same,NF-kB SEAP reporter activity,RAW-Dual [2]; [8],1.03
CC1OC(OC2C(Oc3cc(O)c(C(=O)CCc4ccc(O)cc4)c(O)c3)OC(CO)C(O)C2O)C(O)C(O)C1O (stereo unspecified) (library stock concentration (final ~1000-fold dilution): 10 mM),NF-kB SEAP reporter activity,RAW-Dual [1]; agonist: LPS (TLR4) 0.1 ug/mL,0.867
same,NF-kB SEAP reporter activity,RAW-Dual [1]; [4],0.991
same,NF-kB SEAP reporter activity,RAW-Dual [1]; [5],0.784
same,NF-kB SEAP reporter activity,RAW-Dual [1]; [6],1.06
O=c1c(-c2ccc(O)cc2)coc2cc(OC3OC(CO)C(O)C(O)C3O)ccc12 (stereo unspecified),NF-kB SEAP reporter activity,RAW-Dual [2]; [7],1.08
same,NF-kB SEAP reporter activity,RAW-Dual [2]; [8],1.08
O=c1c(-c2ccc(O)cc2)coc2cc(OC3OC(CO)C(O)C(O)C3O)ccc12 (stereo unspecified) (library stock concentration (final ~1000-fold dilution): 10 mM),NF-kB SEAP reporter activity,RAW-Dual [1]; agonist: LPS (TLR4) 0.1 ug/mL,1.62
same,NF-kB SEAP reporter activity,RAW-Dual [1]; [4],1.17
same,NF-kB SEAP reporter activity,RAW-Dual [1]; [5],1.25
same,NF-kB SEAP reporter activity,RAW-Dual [1]; [6],1.38
CN(CC(=O)N(Cc1ccc(C2CCCCC2)cc1)c1ccc(C(=O)NO)cc1)S(=O)(=O)c1c(F)c(F)c(F)c(F)c1F,NF-kB SEAP reporter activity,RAW-Dual [2]; [7],1.3
same,NF-kB SEAP reporter activity,RAW-Dual [2]; [8],1.02
CN(CC(=O)N(Cc1ccc(C2CCCCC2)cc1)c1ccc(C(=O)NO)cc1)S(=O)(=O)c1c(F)c(F)c(F)c(F)c1F (library stock concentration (final ~1000-fold dilution): 10 mM),NF-kB SEAP reporter activity,RAW-Dual [1]; agonist: LPS (TLR4) 0.1 ug/mL,0.324
same,NF-kB SEAP reporter activity,RAW-Dual [1]; [4],1.53
same,NF-kB SEAP reporter activity,RAW-Dual [1]; [5],0.374
same,NF-kB SEAP reporter activity,RAW-Dual [1]; [6],0.284
CN1CCN(S(=O)(=O)c2ccc(-c3cnc(N)c(C(=O)Nc4cccnc4)n3)cc2)CC1,NF-kB SEAP reporter activity,RAW-Dual [2]; [7],1.5
same,NF-kB SEAP reporter activity,RAW-Dual [2]; [8],2.5
CC(C)(C)c1ccc(S(=O)(=O)NCc2ccc(C(=O)Nc3cccnc3)cc2)cc1 (library stock concentration (final ~1000-fold dilution): 10 mM),NF-kB SEAP reporter activity,RAW-Dual [1]; agonist: LPS (TLR4) 0.1 ug/mL,0.67
same,NF-kB SEAP reporter activity,RAW-Dual [1]; [4],1.1
same,NF-kB SEAP reporter activity,RAW-Dual [1]; [5],0.834
same,NF-kB SEAP reporter activity,RAW-Dual [1]; [6],0.706
CNCc1ccc(-c2cc(-c3nc(-c4ccc(S(=O)(=O)C(C)C)cc4)cnc3N)on2)cc1 (library stock concentration (final ~1000-fold dilution): 10 mM),NF-kB SEAP reporter activity,RAW-Dual [1]; agonist: LPS (TLR4) 0.1 ug/mL,1.06
same,NF-kB SEAP reporter activity,RAW-Dual [1]; [4],0.943
same,NF-kB SEAP reporter activity,RAW-Dual [1]; [5],0.871
same,NF-kB SEAP reporter activity,RAW-Dual [1]; [6],1.05
CS(=O)(=O)c1ccc(C(=O)Nc2ccc(Cl)c(-c3ccccn3)c2)c(Cl)c1,NF-kB SEAP reporter activity,RAW-Dual [2]; [7],1.07
same,NF-kB SEAP reporter activity,RAW-Dual [2]; [8],0.945
CN1CCN(S(=O)(=O)c2ccc(-c3cnc(N)c(C(=O)Nc4cccnc4)n3)cc2)CC1 (library stock concentration (final ~1000-fold dilution): 10 mM),NF-kB SEAP reporter activity,RAW-Dual [1]; agonist: LPS (TLR4) 0.1 ug/mL,4.28
same,NF-kB SEAP reporter activity,RAW-Dual [1]; [4],2.61
same,NF-kB SEAP reporter activity,RAW-Dual [1]; [5],1.11
same,NF-kB SEAP reporter activity,RAW-Dual [1]; [6],2.07
CS(=O)(=O)O.Cc1ccc(NC(=O)c2ccc(CN3CCN(C)CC3)cc2)cc1Nc1nccc(-c2cccnc2)n1 (library stock concentration (final ~1000-fold dilution): 10 mM),NF-kB SEAP reporter activity,RAW-Dual [3]; agonist: LPS (TLR4) 0.1 ug/mL,1.29
same,NF-kB SEAP reporter activity,RAW-Dual [3]; [4],0.201
same,NF-kB SEAP reporter activity,RAW-Dual [3]; [5],1.13
same,NF-kB SEAP reporter activity,RAW-Dual [3]; [6],1.25
CNCc1ccc(-c2cc(-c3nc(-c4ccc(S(=O)(=O)C(C)C)cc4)cnc3N)on2)cc1,NF-kB SEAP reporter activity,RAW-Dual [2]; [7],0.858
same,NF-kB SEAP reporter activity,RAW-Dual [2]; [8],0.98
CS(=O)(=O)c1ccc(-c2cnc(N)c(C(=O)Nc3ccccc3)n2)cc1,NF-kB SEAP reporter activity,RAW-Dual [2]; [7],1.45
same,NF-kB SEAP reporter activity,RAW-Dual [2]; [8],2.21
CS(=O)(=O)c1ccc(C(=O)Nc2ccc(Cl)c(-c3ccccn3)c2)c(Cl)c1 (library stock concentration (final ~1000-fold dilution): 10 mM),NF-kB SEAP reporter activity,RAW-Dual [1]; agonist: LPS (TLR4) 0.1 ug/mL,1.19
same,NF-kB SEAP reporter activity,RAW-Dual [1]; [4],1.4
same,NF-kB SEAP reporter activity,RAW-Dual [1]; [5],0.898
same,NF-kB SEAP reporter activity,RAW-Dual [1]; [6],1.01
CC(C)(C)c1ccc(S(=O)(=O)NCc2ccc(C(=O)Nc3cccnc3)cc2)cc1,NF-kB SEAP reporter activity,RAW-Dual [2]; [7],0.865
same,NF-kB SEAP reporter activity,RAW-Dual [2]; [8],0.908
CS(=O)(=O)O.Cc1ccc(NC(=O)c2ccc(CN3CCN(C)CC3)cc2)cc1Nc1nccc(-c2cccnc2)n1,NF-kB SEAP reporter activity,RAW-Dual [2]; [9],1.24
same,NF-kB SEAP reporter activity,RAW-Dual [2]; [10],1.46
CS(=O)(=O)c1ccc(-c2cnc(N)c(C(=O)Nc3ccccc3)n2)cc1 (library stock concentration (final ~1000-fold dilution): 10 mM),NF-kB SEAP reporter activity,RAW-Dual [1]; agonist: LPS (TLR4) 0.1 ug/mL,4.61
same,NF-kB SEAP reporter activity,RAW-Dual [1]; [4],0.67
same,NF-kB SEAP reporter activity,RAW-Dual [1]; [5],1.02
same,NF-kB SEAP reporter activity,RAW-Dual [1]; [6],1.48
CC/C=C\C/C=C\C/C=C\C/C=C\C/C=C\C/C=C\CCC(=O)NCCNC(=O)c1ccccc1O (library stock concentration (final ~1000-fold dilution): 10 mM),NF-kB SEAP reporter activity,RAW-Dual [3]; agonist: LPS (TLR4) 0.1 ug/mL,0.318
same,NF-kB SEAP reporter activity,RAW-Dual [3]; [4],0.298
same,NF-kB SEAP reporter activity,RAW-Dual [3]; [5],0.133
same,NF-kB SEAP reporter activity,RAW-Dual [3]; [6],0.184
CC/C=C\C/C=C\C/C=C\C/C=C\C/C=C\C/C=C\CCC(=O)NCCNC(=O)c1ccccc1O,NF-kB SEAP reporter activity,RAW-Dual [2]; [9],0.248
same,NF-kB SEAP reporter activity,RAW-Dual [2]; [10],1.54
C=CC(=O)N1CC(N2CCN(C(=O)CNc3cc(C4(C)CC4)c(Cl)cc3O)CC2)C1 (library stock concentration (final ~1000-fold dilution): 10 mM),NF-kB SEAP reporter activity,RAW-Dual [1]; agonist: LPS (TLR4) 0.1 ug/mL,0.418
same,NF-kB SEAP reporter activity,RAW-Dual [1]; [4],0.542
same,NF-kB SEAP reporter activity,RAW-Dual [1]; [5],0.537
same,NF-kB SEAP reporter activity,RAW-Dual [1]; [6],0.448
C=CC(=O)N1CC(N2CCN(C(=O)CNc3cc(C4(C)CC4)c(Cl)cc3O)CC2)C1,NF-kB SEAP reporter activity,RAW-Dual [2]; [7],0.915
same,NF-kB SEAP reporter activity,RAW-Dual [2]; [8],0.645
